Where “and” joins values, the source holds several entries; their conditions need not be identical. Equal values may be shown once. About 79,000 compounds went through this panel and 15% of them were active in at least one assay; those are over-represented in the sample as a whole. Values without a mark were called inactive. Cut-off read from the data, not from the text of the source: active = growth inhibition above about 70%; inactive = the rest.

This experiment can be described thus: NCI Yeast Anticancer Drug Screen. Data for the sgs1 mgt1 strain (AID 161).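 Note: 0% = growth of cultures given vehicle only.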 To be noted: S. cerevisiae sgs1 mgt1 strain, at 50.0 µM, hits give high values. The gist of the method:
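Yeast cells carrying a defined DNA-repair defect were exposed to test compounds. Growth inhibition was measured relative to vehicle-treated controls.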
Turning to `N.N.N.N.O=C([O-])C(=O)O.O=C([O-])C(=O)[O-].[Co+3]`, the growth inhibition was -10.6%. Next, `O=C1NC(=O)C(CC(C(=O)C(=O)Nc2ccccc2Cl)C(=O)c2ccc3ccccc3c2)C(=O)N1` (stereo not drawn): -6.3%; `CSCCC([NH-])C(=O)O.CSCCC([NH-])C(=O)O.[Cu+2]` (stereo not drawn): -9.2%. For `CC(C)=NNC1=NC(CC(C)C)P(=O)(NCCCCNP2(=O)SC(NN=C(C)C)=NC2CC(C)C)S1` (stereo not drawn), the growth inhibition was 11.1%. Regarding `CCCCOS(C)(=O)=O`, the growth inhibition is 22.4%.

On to `CN(C)NP(c1ccccc1)c1ccccc1`, for which the growth inhibition is -5.95%. In the case of `NC(CO)Cc1ccccc1` (stereo not drawn), the growth inhibition is -1.45% and -4.1%. `O=C(CN1CCCCC1)c1ccc(Br)cc1`: the growth inhibition was 9.4%. `COc1ccc(N=NC(=O)NC(CC(C)C)C(=O)NCC(=O)O)cc1` (stereo not drawn): the growth inhibition is 10.4%. Regarding `COc1cc(C(=O)O)cc(OC)c1OC`, the growth inhibition is -23.1%.

Consider `CCCCC[N+]1=Cc2cc(O)c(O)cc2CC1`, for which the growth inhibition was 1.75%. On to `O=C(O)C(=O)Cc1ccc2c(c1)OCO2`, for which the growth inhibition was -28.6%.

On to `O=C1NCCCCC1Cl` (stereo not drawn), for which the growth inhibition is -4%. For `COC(=O)N/N=C(\C)C(CN(C)C)C(c1ccccc1)c1c(O)c2ccccc2oc1=O` (stereo not drawn), the growth inhibition was 47%. As to `Fc1ccc(C(Cl)(Cl)Cl)cc1`, the growth inhibition is 2.75%. `C=C[CH2][Sn]([CH3])([CH3])[CH2]C=C`: the growth inhibition was 2.75%. Next, `CC(O)C[As](=O)(O)c1ccccc1Cl` (stereo not drawn): -17.3%; `NCCCP(c1ccccc1)c1ccccc1`: -5.65%.

The record behind these values is PubChem BioAssay (NCI).
